Source: PubChem BioAssay AID431 (Sanford-Burnham Center for Chemical Genomics, 2006)
Hit rate of the full screen: of about 63,000 compounds, about 1,100 (1.7%) were called active.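 How the source made its calls: active means compounds whose percent cytotoxicity in the single-dose primary screen, scaled between solvent and toxic-drug controls, exceeds 50; inactive means the rest.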 Shown is part of a subset that was picked to be rich in actives. Measured potencies and affinities stand elsewhere.

Test: viability loss of HPDE-C7K cells – cell-based, fluorescence, HTS, primary screen (AID 431);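 further: 0% = DMSO solvent wells and 100% = doxorubicin-treated wells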
Conditions: HPDE-C7K KRASV12 cells, Alamar Blue viability, 48 h; at 10 µM; hits give high values

SMILES	cytotoxicity
Clc1ccccc1CSc1ncccn1	-6% (inactive)
Cc1c(NC(=O)OCCSc2nc(N(C)C)nc(N(C)C)n2)sc(=S)n1C	66% (active)
COc1ccc(C2c3c(-c4ccccc4O)n[nH]c3C(=O)N2CCc2ccc(OC)c(OC)c2)cc1 (stereo not given)	51.4% (active)
COc1cccc(NC(=O)c2ccccc2-c2nc(-c3ccccc3)no2)c1	25.4% (inactive)
O=C(CN(Cc1ccco1)S(=O)(=O)c1cccs1)Nc1ccccc1C(F)(F)F	-23.6% (inactive)
COc1ccccc1C(=O)Nc1nc2ccc(S(C)(=O)=O)cc2s1	-0.1% (inactive)
CCOC(=O)c1cc(NC(=O)c2ccoc2C)cc(C(=O)OCC)c1	15.5% (inactive)
CC(=O)c1cccc(NC(=O)c2cc(C(C)C)on2)c1	-17.2% (inactive)
CCOC(=O)CSC1=C(C#N)C(c2ccc(C)o2)CC(=O)N1 (stereo not given)	67.9% (active)
COc1ccc(NCc2ccc(OC)c(OC)c2)cc1	-7.9% (inactive)
CC(C)(O)c1cc(=O)sc2nc3ccccc3n12	-10.2% (inactive)
COc1ccc2nc(-c3ccccc3)[nH]c2c1	-5.2% (inactive)
CCOC(=O)C1CCCN(c2nc3ccccc3nc2C(C#N)C(=O)OCC)C1 (stereo not given)	12.9% (inactive)
CSC1=NCCN1C(=O)Cc1ccc(Cl)cc1	3.5% (inactive)
CCC1(C)Cc2c(sc3c2c(=O)n(C)c2nnc(SCc4ccccc4)n32)CO1 (stereo not given)	3.4% (inactive)
Cc1c(NC(=O)COC(=O)c2cc3c4ccccc4n(C)c3s2)c(=O)n(-c2ccccc2)n1C	19.8% (inactive)
CCc1[nH]nc2c1C(c1ccc(Br)s1)C(C#N)=C(N)O2 (stereo not given)	5% (inactive)
Cc1ccc(-n2c3c(cc(C(=O)Nc4cccc(C)n4)c2=O)C(=O)CCC3)cc1	-27.1% (inactive)
O=C(Nc1ccc2c(c1)OCO2)C1CCCN(S(=O)(=O)c2cccs2)C1 (stereo not given)	0.2% (inactive)
CCOCCN1CCN(c2c(C)c(C)nc3cc(-c4cc(OC)cc(OC)c4)nn23)CC1	9.5% (inactive)
CCOC(=O)c1c(N)sc2c(O)c(Br)ccc12	13.7% (inactive)
Cc1ccc(NC(=O)CN2C(=O)COc3ccc(C)cc32)nc1	5.6% (inactive)
Cc1cc(C)n(-c2nc(Nc3ccccc3)nc(-n3nc(C)cc3C)n2)n1	9.6% (inactive)
OC1(c2cccc(C(F)(F)F)c2)CCN(c2ncnc3c2[nH]c2ccccc23)CC1	124% (active)

SMILES	cytotoxicity
Cc1cc(C)nc(SCc2nnc(SCC(=O)N3CCCc4ccccc43)n2C)n1	9.2% (inactive)
O=C(CN1CCc2ccccc2C1)Nc1ccccc1N1CCCCCC1	62.4% (active)
Nc1nnc(N2CCCCC2)s1	-11.2% (inactive)
c1ccc2c(c1)[nH]c1c(N3CCSCC3)ncnc12	44.2% (inactive)
CCCC(N)CCCCCC(=O)O (stereo not given)	4.3% (inactive)
COc1ccc(-c2c3c(=O)n(C)c(=O)n(C)c3cn2Cc2ccccn2)cc1	7% (inactive)
CC1CCc2nc(NC(=O)c3ccco3)sc2C1 (stereo not given)	-5.4% (inactive)
N#CCc1nc(CSc2nc3ccccc3o2)cs1	-5.5% (inactive)
Fc1ccc(CN2CCCCCCC2)c(F)c1	4.9% (inactive)
COc1cc(-c2nnc(-c3cccs3)o2)cc(OC)c1OC	-28.7% (inactive)
O=S(=O)(O)c1nc2ccccc2n1CCOc1ccccc1	5.6% (inactive)
Cc1ccc(Cl)cc1N1CCN(C(=O)c2cc3c(=O)n(C)c4ccccc4c3n2C)CC1	38.6% (inactive)
O=C(Nc1ccccc1C(F)(F)F)N1CCN(c2ccc3nnc(-c4ccc(F)cc4)n3n2)CC1	1.9% (inactive)
Cn1c(Cn2c(=O)sc3ccccc32)nnc1SCC(=O)N1CCN(c2ccccc2)CC1	8.3% (inactive)
N#CC1=C(SCC(=O)NC23CC4CC(CC(C4)C2)C3)NC(=O)C(C#N)C12CCCCC2 (stereo not given)	45.6% (inactive)
Cc1c(C(=O)OCCOC(C)C)[nH]c2c1C(=O)CC(c1ccco1)C2 (stereo not given)	68.1% (active)
COc1ccc2c(C)nc(Nc3nc(C)cc(=O)[nH]3)nc2c1	87.3% (active)
Cc1c(C#N)c2ccccc2n1CC(=O)NCCc1c[nH]c2ccccc12	-3.8% (inactive)
O=C(CSc1nc(Nc2ccccc2)nc(N2CCOCC2)n1)Nc1ccc2c(c1)OCCO2	11.5% (inactive)
Cc1cc(-c2csc(N)n2)c(C)n1CCc1ccccc1	99.3% (active)
Cc1ccc2nc(SCC(=O)O)nc(C)c2c1	-14.7% (inactive)
N#Cc1cc(Oc2cccc3cccnc23)c(-n2nnc3ccccc32)cc1C#N	74.9% (active)
COc1c(C)cc(Br)cc1C(=O)Nc1ccc(N2CCN(S(C)(=O)=O)CC2)cc1	1.2% (inactive)
CC1CN(C(=O)c2cc3cc(Cl)cc(Cl)c3oc2=O)CC(C)O1 (stereo not given)	-12.2% (inactive)

SMILES	cytotoxicity
CC(=O)Nc1cccc(NC(=O)c2ccco2)c1	-14% (inactive)
COc1cccc(C(=O)CSc2nnc(CNc3nc(-c4ccccc4)cs3)n2C)c1	-0.3% (inactive)
CCOC(=O)N1CCN(C(=O)CCn2nc(-c3ccc(Cl)cc3)ccc2=O)CC1	-0.1% (inactive)
C=CCSC1=N/C(=C\c2ccc3c(c2)OCO3)C(=O)S1	52.9% (active)
CSc1nnc(Cn2c(=O)sc3ccccc32)n1C	6.8% (inactive)
COc1ccc(-c2nnn(CC(=O)N(C3CCCCC3)C(C)C(=O)NC3CCCC3)n2)cc1OC (stereo not given)	-4.4% (inactive)
COC(=O)Cc1ccc(NC(=O)c2ccc(Br)o2)cc1	8.9% (inactive)
COc1ccc(N(CC(=O)Nc2cc(C)ccc2OC)S(=O)(=O)c2c(C)noc2C)cc1	9.5% (inactive)
O=S(=O)(c1ccc(Oc2ccc(S(=O)(=O)N3CCOCC3)cc2)cc1)N1CCOCC1	-9% (inactive)
CC(C)=C(C#N)c1nc2ccccc2s1	-11.4% (inactive)
CSCSC1=C(C#N)C(c2ccc(Cl)cc2)C(C(C)=O)=C(C)N1 (stereo not given)	-8.2% (inactive)
COc1ccc(-c2cn3cccnc3n2)cc1NC(=O)c1ccc(Br)o1	8.3% (inactive)
Cc1cc(-n2c(=O)c(C#N)cc3c(=O)n4ccccc4nc32)no1	-4.7% (inactive)
Cn1c(CNc2ccc(Cl)cc2)nc2ccccc21	-9.8% (inactive)
Cc1ccc(-n2c(=O)c(C#N)cc3c(=O)n4ccccc4nc32)cc1	69.7% (active)
COc1ccc2nc(NCc3ccccc3)[nH]c2c1	39.9% (inactive)
CSc1ccccc1NC(=O)c1cnccn1	-5.1% (inactive)
CCC(C)C(NC(=O)c1ccccc1NC(=O)c1ccco1)C(=O)O (stereo not given)	1.4% (inactive)
Cc1noc(C)c1S(=O)(=O)N(CC(=O)Nc1ccc2c(c1)OCO2)c1ccc(C(C)C)cc1	-3.1% (inactive)
CCN(CC)C(=O)Oc1ccc2c(=O)c(-c3ccc(OC)cc3)coc2c1	-3.7% (inactive)
Cc1c(-c2nc(N)nc(Nc3ccc(F)cc3)n2)oc2ccccc12	12% (inactive)
O=C(/C=C/N1CCOCC1)c1coc2ccccc12	-4.5% (inactive)
CSc1nc(SCC(=O)NCc2ccco2)c2c3c(sc2n1)COC(C)(C)C3	50.1% (active)
CC1(C)Cc2c(C#N)c(N3CCOCC3)nc(Cc3ccccc3)c2CO1	40% (inactive)

SMILES	cytotoxicity
CCCSC1=N/C(=C\C=C\c2ccco2)C(=O)S1	51.9% (active)
CCOC(=O)c1ccc(NC(=O)CCc2nc(-c3cccc(C)c3)no2)cc1	1% (inactive)
COc1ccc(CN2CCN(S(=O)(=O)c3ccc(NC(C)=O)cc3)CC2)cc1OC	-2.4% (inactive)
Cc1cc(-c2ccco2)n2c(nc3ccccc32)c1C#N	18.2% (inactive)
CCCCN(CC)S(=O)(=O)c1ccc(C(=O)Nc2nnc(-c3ccccc3Cl)o2)cc1	58.3% (active)
O=C(NCCc1c[nH]c2ccccc12)c1ccc(S(=O)(=O)NCc2ccco2)cc1	51.2% (active)
O=C(Nc1ccccc1C(=O)N1CCCC1)c1cccc(S(=O)(=O)N2CCCCCC2)c1	-4.2% (inactive)
Cc1sc2ncnc(SCc3ccco3)c2c1C	-15.5% (inactive)
CCn1c(SCC(=O)NCCc2ccc(F)cc2)nnc1-c1cccs1	4.9% (inactive)
CCOC(=O)c1cccc(NC(=O)CN(C)S(=O)(=O)c2cnc[nH]2)c1	-9.7% (inactive)
COCCN1Cc2cccc(C(=O)Nc3cccc(OC)c3)c2C1=O	-3.5% (inactive)
Nn1c(-c2cccs2)nc2sc3c(c2c1=O)CCCC3	-1.9% (inactive)
O=C(NCc1ccncc1)c1ccc(Br)o1	-21.6% (inactive)
C=CCOC(=O)c1[nH]c2c(c1C)C(=O)CC(c1cc(OC)c(OC)c(OC)c1)C2 (stereo not given)	-9.9% (inactive)
Cc1[nH]nc(-c2ccc(O)cc2O)c1Oc1ccccc1	63.9% (active)
CCCCCC(=O)O[C@]1(C(C)=O)CC[C@H]2[C@@H]3CCC4=CC(=O)CC[C@]4(C)[C@H]3CC[C@@]21C	118% (active)
COc1ccccc1C1C=C(c2ccc(C)cc2)Nc2nnnn21 (stereo not given)	-8.9% (inactive)
CC(=O)O[C@]1(C(C)=O)CC[C@H]2[C@@H]3C=C(Cl)C4=CC(=O)CC[C@]4(C)[C@H]3CC[C@@]21C	76.4% (active)
O=C(CC1Sc2ccccc2NC1=O)Nc1cccc(C(=O)O)c1 (stereo not given)	2.1% (inactive)
Clc1ccc(-n2cnnn2)cc1	-0.1% (inactive)
Clc1ccc(C2=Nn3c(nnc3-c3n[nH]c4c3CCC4)SC2)cc1Cl	71.9% (active)
O=C(Nc1cccnc1)c1ccc(Cl)c(S(=O)(=O)N2CCCCCC2)c1	-5.1% (inactive)
COc1cccc(-n2nnnc2SCC(=O)c2cc(OC)ccc2OC)c1	-8.2% (inactive)
